Results as given in PubChem BioAssay (NCI).
The panel holds about 83,000 compounds, 20% with a hit somewhere; the sample as a whole holds those more often.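 Results are percent growth after 48 hours of single-concentration exposure. 100 means growth as in untreated cells, lower positive values show inhibition; negative values down to -100 show cell death.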 Calls of active or inactive are those of the source.

tested on: HT29 colon; experiment: NCI-60 one-dose screen, 48 h (100 = growth as untreated, 0 = no growth, -100 = all killed); settings: 10 µM unless noted
Method: Growth inhibition of the HT29 human tumor cell line is measured as a screen for anti-cancer activity. Cells are grown in 96 well plates and exposed to the test compound for 48 hours. Compounds are tested at a single concentration, which is 10^-5 M for most compounds. The reported endpoint is percent growth (GI% or GIPRCNT), where numbers from 0 - 100% represent growth inhibition, and numbers from -100% - 0 represent cell death. For example, a value of 40 represents 60% growth inhibition. A value of 0 means no net growth occurred over the course of the experiment. A value of -40 indicates 40% of cells at the beginning of the experiment died by the end of the experiment. A value of -100 means all cells are dead at the end of the experiment.
NCI-60 Human Tumor Cell Lines Screen was performed using the standard one-dose NCI protocol, which is described in more detail at https://dtp.cancer.gov/discovery_development/nci-60/default.htm.
Compounds with GIPRCNT values below 10 were considered active. Activity score was based on GIPRCNT using the following formula: […]
Score is 0 for GIPRCNT values of 100 or above, 50 for GIPRCNT values of 0, and 100 for GIPRCNT values of -100.

Compound | growth
CC1C(/C=N/NC(N)=S)C(C#N)(C#N)C1(C#N)C#N (stereo not given) | 110% (inactive)
COc1ccc2c(c1)c(/C(O)=C1\COC(=O)C1=O)cn2Cc1ccc(F)cc1 | 115% (inactive)
Cc1c(Cl)cccc1C(=O)Nc1nc2c(s1)CN(C(=O)c1ccc(C(F)(F)F)cc1)CC2 | 1.63% (active)
CC1(C)N=C(N)N=C(N)N1c1cccc(CCc2ccccc2)c1 | 14.3% (inactive)
Oc1c(CN2CCCC2)cc(CSCc2ccccc2)c2cccnc12 | 91% (inactive)
C/C=C(/C)n1cnc2c(Nc3ccccn3)nc(Cl)nc21 | 98.1% (inactive)
COc1ccc(/C(C)=C(\c2ccc(Cl)cc2)c2ccc(OCCN3CCCCC3)cc2)cc1 | -2.6% (active)
COc1ccc2c(c1)c(-c1nc(-c3c[nH]c4ncccc34)cs1)cn2CCO | 54.5% (inactive)
COC(=O)N1CC(Oc2ccccn2)C2CC1c1ccccc1O2 (stereo not given) | 103% (inactive)
CC(=O)OC(c1ccccc1)C1CCOC1=O (stereo not given) | 99.5% (inactive)
CNCc1cccc2c1OCCOCCOCCNS(=O)(=O)c1ccc(cc1)-c1cnc(N)c(n1)C(=O)N2 | 12.4% (inactive)
Cc1ccc(C(=O)c2ccc(CC(=O)N=Nc3c(O)[nH]c4ccc(Br)cc34)n2C)cc1 | 105% (inactive)
CCSc1oc(C)nc1[P+](c1ccccc1)(c1ccccc1)c1ccccc1 | 16.7% (inactive)
COc1ccc(Cn2cc3c(c2-c2ccccc2)CCc2cnoc2-3)cc1 | 11.7% (inactive)
COc1cccc(/C=N/NC(=O)c2ccccc2N2CCCC2)c1O | 69.3% (inactive)
CN1CCN(CC(=O)Nc2ccc3ncnc(Nc4ccc(Oc5cccc(C(F)(F)F)c5)c(Cl)c4)c3c2)CC1 | -19.2% (active)
O=C(NCc1cccc(CNC(=O)Nc2nc3ccccc3[nH]2)c1)Nc1nc2ccccc2[nH]1 | -45.7% (active)
Cc1ccc(/C=C/C(=O)c2ccc(-n3cc(CN4CCN(c5cc6c(cc5F)c(=O)c(C(=O)O)cn6C5CC5)CC4)nn3)cc2)cc1 | 98.9% (inactive)
CC[C@]12C=CCN3CC[C@@]4(c5ccc(OC)cc5N(C)[C@H]4[C@@](O)(C(=O)OC)[C@@H]1OC(=O)CCC[P+](c1ccccc1)(c1ccccc1)c1ccccc1)[C@@H]32 | 2.42% (active)
COc1ccc(C(=O)/C=C/c2ccc(N3CCCCC3)cc2)cc1OC | 95.1% (inactive)

Compound | growth
CN(C)CCCC1(c2ccc(F)cc2)OCc2cc(-c3ccc4cc[nH]c4c3)ccc21 (stereo not given) | 4.73% (active)
COc1cc(NC(=O)c2cncnc2Nc2ccc3c(ccn3Cc3ccccn3)c2)cc(OC)c1 | 11.7% (inactive)
CC1CCN(C(=S)SCC(=O)NC(=O)c2ccccc2)CC1 | 101% (inactive)
C=C1C(=O)O[C@H]2[C@H]1CC/C(COC(=O)c1cc3cc(Cl)ccc3[nH]1)=C\CC[C@@]1(C)O[C@@H]21 | -75.9% (active)
CCN(CC)CCN1C(=O)c2cccc3c(/C=C/CN4C(=O)c5cccc6cccc(c56)C4=O)ccc(c23)C1=O | 103% (inactive)
Fc1cc(Nc2ccc3c(OCCCN4CCOCC4)cccc3n2)ccc1Cl | -49.3% (active)
COc1ccc(C(O)c2cc3c(N)c(C(=O)Nc4cccc(Cl)c4C)sc3nc2C)cc1 (stereo not given) | -7.84% (active)
COc1ccc(/C=C/C(=O)c2cc(OC)c(OC)c(OC)c2)cc1OCC(=O)Nc1nc2ccc(OC(F)(F)F)cc2s1 | 20.1% (inactive)
C#CCNC(=O)[C@]1(C)CCC[C@@]2(C)[C@H]1CC=C1C=C(C(C)C)CC[C@@H]12 | 102% (inactive)
CCOC(=O)c1c(C)nc2ccccc2c1/C=C/c1cccs1 | 76.3% (inactive)
O=[N+]([O-])c1ccc(-c2cn3nc(-c4c[nH]c5ccccc45)sc3n2)cc1 | 95.3% (inactive)
O=C(CCCCCCN1CC(=O)N2[C@H](c3ccc(Br)cc3)c3[nH]c4ccccc4c3C[C@@H]2C1=O)NO | 53% (inactive)
O=C1/C(=C\c2ccccn2)c2ccccc2N1c1c(Cl)cccc1Cl | 10.8% (inactive)
COc1ccc(-c2n[nH]c(=O)c3nc(NC(=S)Nc4ccc(Oc5ccccc5)cc4)sc23)cc1 | 87.6% (inactive)
COc1ccc(/C=C/c2ccc3ccccc3n2)c(OC)c1 | 55.6% (inactive)
O=C(Nc1ncc(Cc2ccccc2)s1)c1ccc2c(c1)OCCCO2 | 9.72% (active)
OCCNCCNC(Cc1ccc(Cl)cc1)c1ccccc1 (stereo not given) | 59.9% (inactive)
CCN1C(=O)N(CC)C2C1NN=c1s/c(=C3\C(=O)N(CCC(C)C)c4ccccc43)c(=O)n12 (stereo not given) | 4.19% (active)
COCCn1cc(-c2csc(-c3c[nH]c4ccc(Br)cc34)n2)c2cccnc21 | 18.2% (inactive)
CC(=O)O[C@H]1C[C@@H]2C(C)(C)C(=O)CC[C@@]2(C)c2ccc(C(C)C)cc21 | 111% (inactive)
